# Test results taken from PubChem BioAssay.
# Calls of active or inactive are those of the source.
# Tests used:
# [1] = compounds binding Alexa647 anti-His antibody – biochemical, small-molecule microarray, 635 nm fluorescence, artefact control for SMM control protein annotation, primary screen (AID 1128); conditions: higher = more signal;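 further: score merges feature fluorescence with signal-to-noise for each printed compound spot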
# [2] = tested on: Human papillomavirus type 1a E7 protein (residues 1-88); assay: HPV1a E7 small-molecule binders, primary screen, biochemical, small-molecule microarray, residues 1-88, 635 nm (AID 1129); conditions: small-molecule microarray binding, fluorescence 635 nm; higher = more signal
# [3] = biological target: Focal adhesion kinase 1 (Homo sapiens) (UniProt Q05397); assay: PTK2 protein binding on printed compound slides – biochemical, small-molecule microarray, 635/667 nm fluorescence, BSA, DTT, primary screen (AID 1130); conditions: 635 nm fluorescence, higher = more signal;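 further: composite of spot emission at 667 nm and signal to noise over triplicate slides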
# Sequence of Focal adhesion kinase 1 (Homo sapiens) (Q05397 whole entry, looked up): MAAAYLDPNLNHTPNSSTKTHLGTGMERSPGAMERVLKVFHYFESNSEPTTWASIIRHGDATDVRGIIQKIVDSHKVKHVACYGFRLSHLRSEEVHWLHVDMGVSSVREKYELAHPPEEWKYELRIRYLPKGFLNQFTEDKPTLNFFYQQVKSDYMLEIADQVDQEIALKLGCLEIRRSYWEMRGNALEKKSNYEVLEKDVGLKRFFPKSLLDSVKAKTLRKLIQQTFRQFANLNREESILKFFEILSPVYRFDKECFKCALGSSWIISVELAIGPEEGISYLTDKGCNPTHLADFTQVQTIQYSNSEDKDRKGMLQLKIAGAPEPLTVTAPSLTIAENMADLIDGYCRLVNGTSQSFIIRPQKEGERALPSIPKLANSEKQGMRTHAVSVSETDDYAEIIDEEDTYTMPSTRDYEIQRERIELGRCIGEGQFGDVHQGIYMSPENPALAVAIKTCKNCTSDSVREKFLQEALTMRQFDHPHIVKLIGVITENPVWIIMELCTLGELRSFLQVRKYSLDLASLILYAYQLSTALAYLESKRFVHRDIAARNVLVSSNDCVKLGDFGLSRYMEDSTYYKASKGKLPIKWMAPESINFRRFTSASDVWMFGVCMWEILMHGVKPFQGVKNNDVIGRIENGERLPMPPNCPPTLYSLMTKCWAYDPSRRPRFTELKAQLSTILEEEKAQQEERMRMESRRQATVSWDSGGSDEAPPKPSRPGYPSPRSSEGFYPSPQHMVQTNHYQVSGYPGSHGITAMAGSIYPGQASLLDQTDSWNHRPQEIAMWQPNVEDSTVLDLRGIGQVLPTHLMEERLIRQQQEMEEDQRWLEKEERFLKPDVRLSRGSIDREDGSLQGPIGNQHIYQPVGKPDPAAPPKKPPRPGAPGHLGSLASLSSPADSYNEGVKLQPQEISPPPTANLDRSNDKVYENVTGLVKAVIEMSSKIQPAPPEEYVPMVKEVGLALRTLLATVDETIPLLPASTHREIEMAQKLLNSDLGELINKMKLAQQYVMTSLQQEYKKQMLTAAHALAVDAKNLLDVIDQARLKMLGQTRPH
# [4] = tested on: Fibrinogen (Alexa647-labelled); assay: Alexa647-fibrinogen binding to printed small molecules – biochemical, small-molecule microarray, 635/667 nm fluorescence, artefact control for SMM control-protein annotation, profiling panel (AID 1131); conditions: fibrinogen-A647 binding fluorescence, higher = more signal;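 further: z-score merges 667 nm fluorescence with per-spot signal-to-noise over triplicate slides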
# [5] = biological target: Follistatin (Homo sapiens) (UniProt P19883); assay: FST protein binding to printed compounds – biochemical, small-molecule microarray, 635/667 nm fluorescence, primary screen (AID 1132); conditions: 635 nm fluorescence, higher = more signal
# Sequence of Follistatin (Homo sapiens) (P19883 whole entry, looked up): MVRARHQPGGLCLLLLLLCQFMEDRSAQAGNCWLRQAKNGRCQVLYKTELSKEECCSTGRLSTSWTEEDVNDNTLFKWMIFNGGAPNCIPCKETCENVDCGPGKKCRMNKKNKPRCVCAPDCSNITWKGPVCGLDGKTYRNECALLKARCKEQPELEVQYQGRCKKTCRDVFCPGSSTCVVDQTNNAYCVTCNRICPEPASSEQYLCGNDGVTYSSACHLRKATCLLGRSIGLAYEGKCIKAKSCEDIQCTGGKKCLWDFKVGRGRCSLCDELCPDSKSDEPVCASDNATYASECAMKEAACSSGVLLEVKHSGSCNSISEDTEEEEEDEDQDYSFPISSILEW
# [6] = biological target: Fibroblast growth factor 2 (Homo sapiens) (UniProt P09038); assay: basic fibroblast growth factor binding to printed compounds – biochemical, small-molecule microarray, 635/667 nm fluorescence, primary screen (AID 1133); conditions: FGF2, fluorescence 635/667, higher = more signal
# Sequence of Fibroblast growth factor 2 (Homo sapiens) (P09038 whole entry, looked up): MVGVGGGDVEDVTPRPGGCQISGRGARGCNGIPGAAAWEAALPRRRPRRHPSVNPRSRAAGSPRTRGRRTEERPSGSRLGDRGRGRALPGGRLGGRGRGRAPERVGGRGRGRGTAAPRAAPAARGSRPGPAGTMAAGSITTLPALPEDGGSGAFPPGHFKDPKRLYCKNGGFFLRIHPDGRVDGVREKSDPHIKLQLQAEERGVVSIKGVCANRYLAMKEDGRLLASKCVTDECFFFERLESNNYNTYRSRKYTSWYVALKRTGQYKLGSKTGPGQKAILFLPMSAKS
# [7] = JC-1 mitochondrial potential readout, lung cancer cells – cell-based, A549, JC-1 fluorescence, basal, 24 h, 100 nL, profiling panel (AID 1138); conditions: higher = more signal;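 further: A549 lung adenocarcinoma cells under basal conditions with no added stimulus; test concentration not given here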
# Lefty1 = Lefty1 protein binding to printed compounds – biochemical, small-molecule microarray, 635/667 nm fluorescence, primary screen (AID 1139); conditions: fluorescence 635/667, higher = more signal
# [8] = tested on: wheat germ agglutinin (Triticum aestivum), Alexa647-labelled; assay: Alexa647-WGA lectin binding to printed small molecules – biochemical, small-molecule microarray, 635/667 nm fluorescence, artefact control for SMM control-protein annotation, profiling panel (AID 1140); conditions: WGA-A647 binding, 635 nm fluorescence, higher = more signal;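 further: score merges 667 nm feature emission with signal to noise over triplicate slides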
# [9] = biological target: Luciferin 4-monooxygenase (Photinus pyralis) (UniProt P08659); assay: inhibition of purified Photinus pyralis luciferase – biochemical, luminescence, purified enzyme, 2006 set, primary screen (AID 1141); conditions: purified firefly luciferase, SteadyGlo luminescence, 30 min; higher = more signal, called active from +8 up or from −8 down;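 further: cell-free assay with purified firefly luciferase at 100 ng per well in PBS; test concentration not given here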
# Sequence of Luciferin 4-monooxygenase (Photinus pyralis) (P08659 whole entry, looked up): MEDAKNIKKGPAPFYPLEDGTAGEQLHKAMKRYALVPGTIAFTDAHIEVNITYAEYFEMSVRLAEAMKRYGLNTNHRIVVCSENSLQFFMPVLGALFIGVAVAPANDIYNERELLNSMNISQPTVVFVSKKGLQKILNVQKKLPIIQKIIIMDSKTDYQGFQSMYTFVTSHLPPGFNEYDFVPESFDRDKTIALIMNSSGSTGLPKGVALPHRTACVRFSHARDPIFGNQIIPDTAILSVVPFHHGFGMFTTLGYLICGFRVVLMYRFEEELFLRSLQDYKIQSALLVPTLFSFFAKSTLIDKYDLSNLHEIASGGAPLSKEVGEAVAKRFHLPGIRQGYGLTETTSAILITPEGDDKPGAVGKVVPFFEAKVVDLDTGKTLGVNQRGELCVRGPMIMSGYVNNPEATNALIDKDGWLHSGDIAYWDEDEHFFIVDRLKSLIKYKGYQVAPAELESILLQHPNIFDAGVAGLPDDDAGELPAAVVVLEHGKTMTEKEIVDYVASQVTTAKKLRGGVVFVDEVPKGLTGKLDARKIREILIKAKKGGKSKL
Structure (SMILES),composite z-score [1],composite z-score [2],composite z-score [3],composite z-score [4],composite z-score [5],composite z-score [6],z-score [7],composite z-score (Lefty1),composite z-score [8],z-score [9]
CC(C)CN1C(=O)[C@@]2(Cc3ccccc31)c1ccccc1C(=O)N(Cc1ccccc1)[C@H]2c1ccc(CO)cc1,-0.966,-1.28,-0.457,-0.492,-1.72,-0.776,-0.204,-0.78,0.145,-0.336 (inactive)
COCCOC(=O)N1C(=O)[C@@]2(c3cc(C#CCCO)ccc31)[C@H](C(=O)N1CCc3cc(OC)c(OC)cc3C1)[C@H]1C(=O)O[C@H](c3ccccc3)[C@H](c3ccccc3)N1[C@@H]2c1ccc(OCCO)cc1,0.768,1.08,0.148,0.786,1.27,1.29,-0.236,1.11,0.774,-2.83 (inactive)
COC(=O)[C@@]1(Cc2ccc(OC)cc2)[C@H]2c3cc(C(=O)N4CCCC4)n(CCF)c3C[C@H]2CN1C(=O)c1ccccc1,2.31,1.17,0.896,1.04,0.411,-0.0251,-1.32,-0.3,1.06,1.49 (inactive)
O=C1O[C@H](c2ccccc2)[C@H](c2ccccc2)N2[C@H]1[C@@H](C(=O)N1CCN(c3ncccn3)CC1)[C@]1(C(=O)Nc3ccc(C#CCCO)cc31)[C@H]2c1ccccc1OCCO,1.55,1.2,0.358,0.869,0.618,1.29,0.91,0.151,1.02,-0.682 (inactive)
NC(=O)NCC#Cc1ccc2c(c1)[C@]1(C(=O)N2)[C@H](c2ccc(O)cc2)N2[C@H](c3ccccc3)[C@H](c3ccccc3)OC(=O)[C@H]2[C@@H]1C(N)=O,0.184,-1.21,-0.549,-0.934,-0.0645,-0.219,-0.65,-0.295,-0.784,-0.22 (inactive)
Cc1ccc(C(C)CC(O)C2C=CC3C(=O)N(Cc4ccccc4)C(=O)C3N2n2cnnc2)o1 (stereo not given),1.54,0.942,-0.103,0.923,0.713,0.0103,-1.49,0.273,0.842,0.785 (inactive)
Cc1cc(C)c(C(O)C2C=CC3C(=O)N(c4ccccc4)C(=O)C3N2Nc2ccccc2)c(C)c1 (stereo not given),2.11,1.22,0.638,1.03,0.784,0.0968,0.384,0.366,1.43,-0.584 (inactive)
O=C1OCCC=C[C@H]2OC34C=CCN(Cn5nnc6ccccc65)C(=O)[C@H]3N(CCCCCO)C(=O)[C@@H]4C12 (stereo not given in full),2.73,-0.476,0.0209,-2.02,-0.862,-0.346,0.427,-0.559,-0.807,-0.245 (inactive)
COC(=O)[C@@]1(Cc2ccccc2)[C@H]2c3cc(C(=O)N4CCCC4)n(Cc4ccc(OC(F)(F)F)cc4)c3C[C@H]2CN1C(=O)c1ccccc1,1.52,1.24,0.653,0.892,0.575,-0.65,0.989,-0.577,1.16,1 (inactive)
O=C1C2C=CC(C(O)c3ccc(Br)cc3)N(Nc3ccccc3)C2C(=O)N1c1ccccc1 (stereo not given),0.0876,1.14,0.081,0.572,0.52,-0.364,0.0103,-0.51,1.09,0.296 (inactive)
CC1=C2[C@@H](CCc3ccccc3)OB(O)C[C@@H]2[C@@H]2C(=O)C=CC(=O)[C@@H]2C1,0.892,0.339,-0.512,0.565,1.12,1,-1.2,0.845,0.469,-3.34 (inactive)
COC(=O)[C@@]1(Cc2ccc(F)cc2)[C@H]2c3cc(C(=O)N(C)C)n(CCSCCO)c3C[C@H]2CN1C(=O)c1ccccc1,2.06,0.674,0.879,0.241,0.297,-0.254,0.554,-0.601,0.45,0.0635 (inactive)
CN(C)CCCC[C@@H]1NC(=O)[C@H]2C[C@@H](C(=O)NCCCCCCNC(=O)CS)[C@@H](c3ccc(O)cc3)N2C1=O,0.135,0.0218,1.05,-0.934,1.32,0.804,-0.685,0.628,-0.149,0.78 (inactive)
C=C[C@H](C)[C@H](OC(=O)Nc1ccc(SC)cc1)c1ccc(O)c2ccccc12,0.499,-0.526,0.209,-1.35,1.08,0.162,-1.51,0.192,-0.341,-2.89 (inactive)
COC(=O)C(CC#Cc1ccc2c(c1)[C@]1(C(=O)N2)[C@H](c2ccc(O)cc2)N2[C@H](c3ccccc3)[C@H](c3ccccc3)OC(=O)[C@H]2[C@@H]1C(=O)O)C(=O)OC,0.124,0.56,0.318,0.298,0.879,-0.12,-0.233,0.369,-0.22,-0.462 (inactive)
COc1cc(C(O)C2C=CC3C(=O)N(C)C(=O)C3N2NC(=O)OC(C)(C)C)cc(OC)c1OC (stereo not given),1.28,1.21,0.474,1.03,0.0314,-0.0371,-0.54,-0.338,0.807,0.225 (inactive)
COCCOC(=O)N1C(=O)[C@@]2(c3cc(C#CCNC(N)=O)ccc31)[C@H](C(=O)N1CCCCCCC1)[C@H]1C(=O)O[C@H](c3ccccc3)[C@H](c3ccccc3)N1[C@@H]2c1ccc(OCCO)cc1,-0.456,0.492,0.423,0.577,1.15,0.126,-1.6,0.577,0.534,-1.19 (inactive)
O=C1O[C@@H](c2ccccc2)[C@@H](c2ccccc2)N2[C@@H](c3ccc(O)cc3)[C@]3(C(=O)Nc4ccc(C#CC5(O)CCCCCC5)cc43)[C@@H](C(=O)N3CCN(c4ncccn4)CC3)[C@H]12,1.69,1.22,0.56,0.925,0.642,0.385,-0.243,0.441,0.601,1.04 (inactive)
COc1ccc(CCNC(=O)[C@@H]2c3ccccc3C(=O)N(Cc3ccccc3)[C@H]2c2ccc(CO)cc2)cc1,0.597,0.529,-0.0502,-0.279,0.987,0.363,1.77,0.442,0.791,0.582 (inactive)
CC(C)(C)OC(=O)CC[C@]1(C(=O)N2CCCCC2)N=C(c2ccc(OCCCO)cc2)O[C@H]1c1ccccc1CN=[N+]=[N-],3.05,1.21,0.72,0.978,1.4,1.42,2.94,0.675,1.09,-3.56 (inactive)
CN(C)CCCCNC(=O)[C@H]1C[C@H]2C(=O)N[C@@H](CCCC[N+](C)(C)C)C(=O)N2[C@H]1c1cccc(OCCO)c1,1.06,0.809,0.373,0.54,1.35,1.67,-0.312,1.35,0.115,0.53 (inactive)
COc1ccc([Si](C)(C)[C@@H]2[C@@H](CC(=O)N(CCO)Cc3ccccc3)O[C@]3(C(=O)N(Cc4ccc(N5CCOC5=O)cc4)c4ccccc43)[C@H]2C)cc1,1.56,0.595,0.294,0.631,1.17,1.05,-0.147,1.48,0.415,-0.356 (inactive)
CCCCC(=C=CC[C@H](O)c1cccc(OCCO)c1)C[C@H](O)COCc1ccccc1,-0.178,0.101,0.105,-0.606,0.0306,-0.473,0.396,0.743,0.435,-0.352 (inactive)
C[C@@]1([C@@H](NC(=O)c2cccs2)c2ccc(-c3ccccc3)cc2)C[C@H]1C1CCCCC1,-1.16,-0.678,0.429,-1.76,-0.27,-1.48,-0.255,-0.507,-1.45,1.44 (inactive)
COC(=O)C(CC#Cc1ccc2c(c1)[C@]1(C(=O)N2)[C@H](C(=O)N2CCc3cc(OC)c(OC)cc3C2)[C@H]2C(=O)O[C@H](c3ccccc3)[C@H](c3ccccc3)N2[C@@H]1c1ccc(O)cc1)C(=O)OC,2.77,1.22,0.695,0.867,1.49,1.84,-1.48,1.14,0.664,8.96 (active)
CCCc1cc2c(n1Cc1ccc(OC)cc1)C(C)C1CN(C(=O)c3ccccc3)C(C)(C(=O)OC)C21 (stereo not given),2.74,1.24,1.56,1.01,0.0092,-1.19,0.788,-0.515,1.47,0.062 (inactive)
CN(C)C(=O)[C@@]1(Cc2ccccc2N=[N+]=[N-])N=C(c2ccc(OCCCO)cc2)O[C@H]1c1ccccc1N=[N+]=[N-],1.85,1.19,0.921,0.887,1.01,-0.118,2.01,0.16,0.98,-2.25 (inactive)
COc1ccc([Si](C)(C)[C@@H]2[C@@H](CCO)O[C@]3(C(=O)N(Cc4cccc(N5C(=O)COc6ccccc65)c4)c4ccccc43)[C@H]2C)cc1,0.279,0.733,0.0257,0.415,-0.0428,0.327,-1.04,0.0695,0.764,-0.123 (inactive)
COC(=O)C(CC#Cc1ccc2c(c1)[C@]1(C(=O)N2)[C@H](C(=O)N2CCc3cc(OC)c(OC)cc3C2)[C@H]2C(=O)O[C@H](c3ccccc3)[C@H](c3ccccc3)N2[C@@H]1c1ccc(OCCO)cc1)C(=O)OC,1.47,1.19,0.344,0.99,1.01,1.71,-1.29,0.928,1.23,-1.9 (inactive)
COCCOC(=O)N1C(=O)[C@@]2(c3cc(C#CCC(C(=O)OC)C(=O)OC)ccc31)[C@H](C(=O)N1CCCCCCC1)[C@H]1C(=O)O[C@H](c3ccccc3)[C@H](c3ccccc3)N1[C@@H]2c1ccc(O)cc1,2.63,1.16,0.598,0.59,1.07,1.5,-0.909,0.972,1.13,0.414 (inactive)
